The text below walks through data of ChEMBL document CHEMBL3433997, “St. Jude Leishmania screening dataset” (2016).

As a reminder, the inhibition is the relative decrease from the control value, in per cent.

Sequence of Solute carrier family 2, facilitated glucose transporter member 1 (Homo sapiens) (P11166 whole entry): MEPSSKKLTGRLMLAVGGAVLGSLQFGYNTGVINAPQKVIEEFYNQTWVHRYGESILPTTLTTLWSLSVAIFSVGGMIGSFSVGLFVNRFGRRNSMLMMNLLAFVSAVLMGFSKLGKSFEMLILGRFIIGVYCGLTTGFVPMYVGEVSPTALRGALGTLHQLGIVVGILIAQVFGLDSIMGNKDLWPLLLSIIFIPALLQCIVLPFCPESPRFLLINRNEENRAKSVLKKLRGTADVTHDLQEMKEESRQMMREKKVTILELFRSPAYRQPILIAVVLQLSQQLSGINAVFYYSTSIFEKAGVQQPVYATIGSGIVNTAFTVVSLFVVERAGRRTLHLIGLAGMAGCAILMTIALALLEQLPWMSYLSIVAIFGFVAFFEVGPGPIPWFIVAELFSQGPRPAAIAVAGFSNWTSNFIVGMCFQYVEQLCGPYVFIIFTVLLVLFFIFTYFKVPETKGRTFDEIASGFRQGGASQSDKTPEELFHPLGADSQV

The first assay has as its target Solute carrier family 2, facilitated glucose transporter member 1 (Homo sapiens) (UniProt P11166). The assay is described as follows: ST_JUDE_LEISH: Cytotoxicity at 2uM final concentration against transgenic Leishmania Mexicana promastigotes LmGLUT1 that are glucose transport deficient and complemented with the human glucose transporter GLUT1. Activity is measured by DNA content using SYBR green in vitro. The assay is classed as functional.
In the case of `COc1ccc(C2=CCN(c3ccc(Cl)c(Cl)c3)C2=O)cc1OCCN1CCCCC1`, the inhibition was found to be 3.36%.
Same read-out and setting: in the case of `Cc1cnc(C(=O)Nc2cccc(-c3cccc(-c4nc5cccc(C)c5[nH]4)c3)c2)cn1` it was 4.11%; in that of `CN1CCCC1CCNc1ncc2c(-c3ccc(NC(=O)Nc4cc(C(F)(F)F)ccc4F)cc3)nn(C)c2n1` (stereo not given), 3.33%.
Turning to `Cc1csc2nc(-c3ccccn3)nc(Nc3ccc4ncsc4c3)c12`, the inhibition is 0.73%.
The same measure, in the same setting: in the case of `Cn1cncc1C(=O)Nc1cccc(-c2ccc(-c3nc4cc(F)ccc4[nH]3)cc2)c1` it was 0%.
Same read-out and setting: in the case of `CC(C)(C)OC(=O)[C@H](CC(N)=O)NC(=O)c1ccc(-c2ccc(-c3nc4cc(C(F)(F)F)ccc4[nH]3)s2)cc1` it was 5.01%.
Regarding `CCCCCCCN1CC[C@@H](CCCc2ccnc3ccc(OCCN4CCOCC4)cc23)[C@@H](CC)C1`, the inhibition stood at 10.6%.
Still for that read-out and setting: in the case of `CCOc1cc(CNCCCCCCNCc2cc(OCC)c(OCC)c3ccccc23)c2ccccc2c1OCC` it was 58.6%; in that of `CC1CCCN(C(=O)C(C)Nc2cc(Cl)ccc2N2CCOCC2)C1` (stereo not given), 1.2%.
For `CN1CCN(CC(O)CNC(=O)Nc2ccc(Br)cc2)CC1` (stereo not given), the inhibition came to 3.01%.
With `Cc1[nH]c(C)c(-c2ccc(Oc3ccc(F)cc3)cc2)c(=O)c1Br`, the inhibition is 4.89%.
Same read-out and setting: to `Cc1cc(=NN=Cc2ccc(Cl)cc2)c2ccc(F)cc2[nH]1` belongs 2.07%; to `CC(C)OC(=O)c1ccccc1S(N)(=O)=O`, 15.3%; to `CN(C)CCCc1cc(NC(=O)Nc2cccc(Cl)c2Cl)ccc1I`, 1.65%.
On the same count and under the same terms, in the case of `CS(=O)(=O)c1ccc(CNCc2cccc(-c3cccc(-c4nc5cc(F)ccc5[nH]4)c3)c2)cc1` it was 2.4%; in that of `CCCCCCCCOc1ccc(N2C(N)=NC(N)=NC2(C)C)cc1`, 2.56%; in that of `Nc1ncc(-c2cc3ccccc3o2)c(N)n1`, 3.02%.
As to `N#Cc1ccc(NC(=O)N2CCCN(CCCCCNC(=O)/C=C/c3ccc(Cl)c(Cl)c3)CC2)cc1`, the inhibition worked out at 1.89%.
Regarding `COc1ccc(C2CCN(CCCNC(=O)c3ccc(NC(=O)c4ccc(Cl)cc4)cc3)CC2)c(OC)c1`, the inhibition was determined as 3.85%.
For `O=C(NCc1ccccc1F)c1ccc(N2CCC(NCc3cccc(-n4cccn4)c3)CC2)cc1`, the inhibition is -0.13%.
Same read-out and setting: in the case of `Cc1ccc(C(=O)Cn2nc(-c3ccc(C)c(S(=O)(=O)N4CCCC4)c3)ccc2=O)cc1` it was 1.61%.
On to `O=c1cc(NCCCNCc2ccc(Cl)c(Cl)c2)[nH]c2ccc(Oc3ccccc3)cc12`, for which the inhibition is -1.41%.
On the same count and under the same terms, in the case of `O=C(NCCCCN1CCC(c2ccc(Br)cc2)CC1)c1ccc(NC(=O)c2ccc(Cl)cc2)cc1` it was -0.29%; in that of `CCCN(CCC)S(=O)(=O)c1ccc(C(=O)N2CCC(C(=O)OCC)CC2)cc1`, 6.42%.
Consider `Cc1ccc(Oc2cnn(C)c(=O)c2Nc2cccc(C(=O)NCCc3ccccn3)c2)c(C)c1`, for which the inhibition turned out to be 4.16%.
On the same count and under the same terms, in the case of `COc1cccc(NC(=O)Cn2c(C)c(C(=O)C(F)(F)F)c3ccccc32)c1` it was 2.88%; in that of `CN(c1ccc(F)cc1)S(=O)(=O)c1ccc(Cl)c(C(=O)Nc2cccc(C#N)c2)c1`, 4.24%.
Still for that read-out and setting: in the case of `CNCCNCc1cccc(-c2ccc(-c3nc4cccc(C)c4[nH]3)cc2)c1` it was -1.62%.
On to `COc1cc(CNCCCNc2nc3ncccc3[nH]2)c2[nH]cc(Br)c2c1`, for which the inhibition turned out to be 23.9%.
The same measure, in the same setting: in the case of `O=C(Nc1cccc(-c2nn3ccccc3c2-c2ccnc(Nc3ccc(Cc4ccncc4)cc3)n2)c1)c1c(F)cccc1F` it was 12%.
Consider `COc1ccc(C2CC(=O)C3=C(C2)NC(C)=C(C(=O)OC(C)C)C3c2cccc(O)c2)cc1OC` (stereo not given), for which the inhibition came to 4.15%.
As to `CC(C)c1ccc(-c2noc(SCC(=O)N(C)c3ccc(F)cc3)n2)cc1`, the inhibition is -1.33%.
As to `N=C1N=C(N)NCN1OCc1ccc(Cl)c(Cl)c1`, the inhibition came out at 3.39%.
On to `COc1cccc2c(O)c(CNC3CCCCC3)ccc12`, for which the inhibition is -0.95%.
In the case of `c1cc(CN2CCN(c3ccncc3)CC2)cc(-c2ccc(-c3nc4ccccc4[nH]3)s2)c1`, the inhibition came to 3.45%.
Take `Cc1ccc(NC(=O)c2ccc(N3CCN(c4ccncc4)CC3)cn2)cc1F`: the inhibition came out at 109%.
With `Cc1[nH]c(C)c(-c2ccc(CCc3ccc(C(F)(F)F)cc3)nc2)c(=O)c1Cl`, the inhibition was 2.59%.
As for `CN(C)c1ccc(-c2ccc(C(=O)NC3CCN(Cc4ccc5c(c4)OCCO5)CC3)s2)cc1`, the inhibition was 4.82%.
For the molecule `CC(C)(C)c1ccc(CN2CCCCC(NC(=O)c3cc(-c4cccc(F)c4)cs3)C2)cc1` (stereo not given), the inhibition is -2.41%.
Still for that read-out and setting: to `O=C(Cc1ccc(F)cc1)NC1CCN(c2ccnc3cc(Cl)ccc23)C1` (stereo not given) belongs 0.69%.

Another assay deals with Hexose transporter 1 (Plasmodium falciparum) (UniProt O97467). Description: ST_JUDE_LEISH: Cytotoxicity at 2uM final concentration against transgenic Leishmania Mexicana promastigotes LmPfHT that are glucose transport deficient and complemented with the Plasmodium falciparum hexose transporter. Activity is measured by DNA content using SYBR green in vitro. The format is functional.
On to `COc1ccc(C2=CCN(c3ccc(Cl)c(Cl)c3)C2=O)cc1OCCN1CCCCC1`, for which the inhibition worked out at 1.21%.
Regarding `Cc1cnc(C(=O)Nc2cccc(-c3cccc(-c4nc5cccc(C)c5[nH]4)c3)c2)cn1`, the inhibition is 2.89%.
Still for that read-out and setting: to `CN1CCCC1CCNc1ncc2c(-c3ccc(NC(=O)Nc4cc(C(F)(F)F)ccc4F)cc3)nn(C)c2n1` (stereo not given) belongs 1.92%; to `Cc1csc2nc(-c3ccccn3)nc(Nc3ccc4ncsc4c3)c12`, 2.13%; to `Cn1cncc1C(=O)Nc1cccc(-c2ccc(-c3nc4cc(F)ccc4[nH]3)cc2)c1`, -0.68%.
Regarding `CC(C)(C)OC(=O)[C@H](CC(N)=O)NC(=O)c1ccc(-c2ccc(-c3nc4cc(C(F)(F)F)ccc4[nH]3)s2)cc1`, the inhibition was determined as 3.22%.
Consider `CCCCCCCN1CC[C@@H](CCCc2ccnc3ccc(OCCN4CCOCC4)cc23)[C@@H](CC)C1`, for which the inhibition is 7.56%.
Turning to `CCOc1cc(CNCCCCCCNCc2cc(OCC)c(OCC)c3ccccc23)c2ccccc2c1OCC`, the inhibition stood at 12.1%.
Same read-out and setting: to `CC1CCCN(C(=O)C(C)Nc2cc(Cl)ccc2N2CCOCC2)C1` (stereo not given) belongs 1.09%; to `CN1CCN(CC(O)CNC(=O)Nc2ccc(Br)cc2)CC1` (stereo not given), 3.45%; to `Cc1[nH]c(C)c(-c2ccc(Oc3ccc(F)cc3)cc2)c(=O)c1Br`, 4.31%.
On the same count and under the same terms, in the case of `Cc1cc(=NN=Cc2ccc(Cl)cc2)c2ccc(F)cc2[nH]1` it was 2.71%.
The same measure, in the same setting: to `CC(C)OC(=O)c1ccccc1S(N)(=O)=O` belongs 12.7%.
For the molecule `CN(C)CCCc1cc(NC(=O)Nc2cccc(Cl)c2Cl)ccc1I`, the inhibition amounted to 5.95%.
In the case of `CS(=O)(=O)c1ccc(CNCc2cccc(-c3cccc(-c4nc5cc(F)ccc5[nH]4)c3)c2)cc1`, the inhibition is 0.6%.
Still for that read-out and setting: in the case of `CCCCCCCCOc1ccc(N2C(N)=NC(N)=NC2(C)C)cc1` it was 3.69%; in that of `Nc1ncc(-c2cc3ccccc3o2)c(N)n1`, 2.51%; in that of `N#Cc1ccc(NC(=O)N2CCCN(CCCCCNC(=O)/C=C/c3ccc(Cl)c(Cl)c3)CC2)cc1`, 1.77%.
Consider `COc1ccc(C2CCN(CCCNC(=O)c3ccc(NC(=O)c4ccc(Cl)cc4)cc3)CC2)c(OC)c1`, for which the inhibition was determined as 4.23%.
The same measure, in the same setting: in the case of `O=C(NCc1ccccc1F)c1ccc(N2CCC(NCc3cccc(-n4cccn4)c3)CC2)cc1` it was 3.43%; in that of `Cc1ccc(C(=O)Cn2nc(-c3ccc(C)c(S(=O)(=O)N4CCCC4)c3)ccc2=O)cc1`, 0.61%.
As to `O=c1cc(NCCCNCc2ccc(Cl)c(Cl)c2)[nH]c2ccc(Oc3ccccc3)cc12`, the inhibition is -1.42%.
On the same count and under the same terms, in the case of `O=C(NCCCCN1CCC(c2ccc(Br)cc2)CC1)c1ccc(NC(=O)c2ccc(Cl)cc2)cc1` it was 0.2%; in that of `CCCN(CCC)S(=O)(=O)c1ccc(C(=O)N2CCC(C(=O)OCC)CC2)cc1`, 5.73%; in that of `Cc1ccc(Oc2cnn(C)c(=O)c2Nc2cccc(C(=O)NCCc3ccccn3)c2)c(C)c1`, 4.25%.
Take `COc1cccc(NC(=O)Cn2c(C)c(C(=O)C(F)(F)F)c3ccccc32)c1`: the inhibition was 1.7%.
For the molecule `CN(c1ccc(F)cc1)S(=O)(=O)c1ccc(Cl)c(C(=O)Nc2cccc(C#N)c2)c1`, the inhibition turned out to be 3.52%.
Consider `CNCCNCc1cccc(-c2ccc(-c3nc4cccc(C)c4[nH]3)cc2)c1`, for which the inhibition is -3.38%.
Turning to `COc1cc(CNCCCNc2nc3ncccc3[nH]2)c2[nH]cc(Br)c2c1`, the inhibition was found to be 43.1%.
Same read-out and setting: to `O=C(Nc1cccc(-c2nn3ccccc3c2-c2ccnc(Nc3ccc(Cc4ccncc4)cc3)n2)c1)c1c(F)cccc1F` belongs 17.3%; to `COc1ccc(C2CC(=O)C3=C(C2)NC(C)=C(C(=O)OC(C)C)C3c2cccc(O)c2)cc1OC` (stereo not given), 1.12%; to `CC(C)c1ccc(-c2noc(SCC(=O)N(C)c3ccc(F)cc3)n2)cc1`, 0.23%.
The same measure, in the same setting: in the case of `N=C1N=C(N)NCN1OCc1ccc(Cl)c(Cl)c1` it was 1.71%.
`COc1cccc2c(O)c(CNC3CCCCC3)ccc12`: the inhibition was -0.26%.
Still for that read-out and setting: to `c1cc(CN2CCN(c3ccncc3)CC2)cc(-c2ccc(-c3nc4ccccc4[nH]3)s2)c1` belongs 2.53%; to `Cc1ccc(NC(=O)c2ccc(N3CCN(c4ccncc4)CC3)cn2)cc1F`, 95.4%.
The same measure, in the same setting: to `Cc1[nH]c(C)c(-c2ccc(CCc3ccc(C(F)(F)F)cc3)nc2)c(=O)c1Cl` belongs 3.29%; to `CN(C)c1ccc(-c2ccc(C(=O)NC3CCN(Cc4ccc5c(c4)OCCO5)CC3)s2)cc1`, 6.3%; to `CC(C)(C)c1ccc(CN2CCCCC(NC(=O)c3cc(-c4cccc(F)c4)cs3)C2)cc1` (stereo not given), -3.63%.
On the same count and under the same terms, in the case of `O=C(Cc1ccc(F)cc1)NC1CCN(c2ccnc3cc(Cl)ccc23)C1` (stereo not given) it was 1.78%.
